Experiments:
Experiment in all cases: DAPPL (digital affinity profiling via proximity ligation, sequencing); 10 mM Tris-HCl pH 7.5, 50 mM NaCl, 1 mM DTT, 4% glycerol, room temperature, 30 min; GST-TFs on glutathione beads, 16-mer random dsDNA library, 0.1% formaldehyde crosslink after washing; high values mean tight binding
[1] = molecular target: T1, FLI1 (Homo sapiens, UniProt Q01543 1-452); conditions: protein: recombinant; tags: N-terminal GST; dsDNA, one strand shown
T1 sequence: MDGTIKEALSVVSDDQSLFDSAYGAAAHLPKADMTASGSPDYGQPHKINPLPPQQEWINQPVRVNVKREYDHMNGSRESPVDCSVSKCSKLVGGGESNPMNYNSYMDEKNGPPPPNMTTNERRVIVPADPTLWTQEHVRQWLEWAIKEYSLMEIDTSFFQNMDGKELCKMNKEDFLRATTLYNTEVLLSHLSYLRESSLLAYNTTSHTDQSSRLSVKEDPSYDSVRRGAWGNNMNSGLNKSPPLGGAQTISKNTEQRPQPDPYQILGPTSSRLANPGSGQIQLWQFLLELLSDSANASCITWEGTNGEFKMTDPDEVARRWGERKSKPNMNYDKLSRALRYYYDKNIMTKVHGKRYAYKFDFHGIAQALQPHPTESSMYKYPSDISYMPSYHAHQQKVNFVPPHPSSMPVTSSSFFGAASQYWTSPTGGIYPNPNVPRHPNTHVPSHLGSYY
Summary of the method: (§1)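 Beads coated with glutathione captured GST-fused human transcription factors that had been expressed in yeast, and the factors were then given DNA barcodes and pooled with a tag-only sample. The pools were incubated with 200 nmole of a random double-stranded 16-mer DNA library in Tris/NaCl/DTT/glycerol buffer for 30 min at room temperature, washed, crosslinked with 0.1% formaldehyde and proximity-ligated with BsaI/T4 ligase at 37 °C for 1 h. PCR amplification and Illumina NextSeq500 sequencing came last. Binding signal is each hexamer's read frequency for a factor divided by its frequency for the tag-only sample.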

[2] = molecular target: T2, ELK1 (Homo sapiens, UniProt P19419 1-428); conditions: protein: recombinant; tags: N-terminal GST; dsDNA, one strand shown
T2 sequence: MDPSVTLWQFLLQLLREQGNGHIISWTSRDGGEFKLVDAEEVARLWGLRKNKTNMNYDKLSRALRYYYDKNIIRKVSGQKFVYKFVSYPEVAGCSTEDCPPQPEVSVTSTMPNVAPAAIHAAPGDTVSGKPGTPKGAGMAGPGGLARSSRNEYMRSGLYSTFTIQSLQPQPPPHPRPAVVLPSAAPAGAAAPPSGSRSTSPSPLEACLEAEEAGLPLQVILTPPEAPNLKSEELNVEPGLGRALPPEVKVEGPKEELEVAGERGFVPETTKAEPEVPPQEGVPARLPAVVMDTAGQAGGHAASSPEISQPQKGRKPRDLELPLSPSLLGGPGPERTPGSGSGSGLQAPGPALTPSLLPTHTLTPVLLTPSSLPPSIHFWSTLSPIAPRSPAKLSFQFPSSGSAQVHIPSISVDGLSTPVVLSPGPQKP
Summary of the method: as §1

[3] = molecular target: T3, GABPA (Homo sapiens, UniProt Q06546 1-454); conditions: protein: recombinant; tags: N-terminal GST; dsDNA, one strand shown
T3 sequence: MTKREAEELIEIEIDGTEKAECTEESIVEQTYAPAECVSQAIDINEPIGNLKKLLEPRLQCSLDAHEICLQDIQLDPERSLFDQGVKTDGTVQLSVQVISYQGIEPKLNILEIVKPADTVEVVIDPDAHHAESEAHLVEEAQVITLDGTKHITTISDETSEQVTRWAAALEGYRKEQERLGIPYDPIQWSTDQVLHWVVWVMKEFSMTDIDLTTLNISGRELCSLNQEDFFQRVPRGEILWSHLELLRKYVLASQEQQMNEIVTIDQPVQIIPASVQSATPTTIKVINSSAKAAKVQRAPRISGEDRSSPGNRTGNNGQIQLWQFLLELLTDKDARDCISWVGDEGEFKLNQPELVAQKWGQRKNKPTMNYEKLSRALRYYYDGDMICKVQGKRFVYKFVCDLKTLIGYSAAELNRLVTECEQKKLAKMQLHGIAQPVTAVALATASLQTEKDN
Summary of the method: as §1

[4] = molecular target: T4, ERG (Homo sapiens, UniProt P11308 1-479); conditions: protein: recombinant; tags: N-terminal GST; dsDNA, one strand shown
T4 sequence: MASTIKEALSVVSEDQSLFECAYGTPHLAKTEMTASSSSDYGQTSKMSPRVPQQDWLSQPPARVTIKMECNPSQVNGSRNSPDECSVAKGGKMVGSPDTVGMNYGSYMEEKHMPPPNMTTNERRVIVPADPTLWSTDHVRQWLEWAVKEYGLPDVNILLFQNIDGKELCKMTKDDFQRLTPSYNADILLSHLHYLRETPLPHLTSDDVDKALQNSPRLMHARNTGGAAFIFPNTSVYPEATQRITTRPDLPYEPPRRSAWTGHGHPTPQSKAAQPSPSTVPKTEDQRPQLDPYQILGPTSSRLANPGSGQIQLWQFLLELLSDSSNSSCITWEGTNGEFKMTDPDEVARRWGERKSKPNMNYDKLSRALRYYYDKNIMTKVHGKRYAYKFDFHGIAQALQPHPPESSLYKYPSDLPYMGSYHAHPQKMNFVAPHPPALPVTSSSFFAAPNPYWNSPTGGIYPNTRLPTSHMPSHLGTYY
Summary of the method: as §1

[5] = molecular target: ELF1 (Homo sapiens, UniProt P32519 1-619); conditions: protein: recombinant; tags: N-terminal GST; dsDNA, one strand shown
Chain of ELF1 (P32519 whole entry): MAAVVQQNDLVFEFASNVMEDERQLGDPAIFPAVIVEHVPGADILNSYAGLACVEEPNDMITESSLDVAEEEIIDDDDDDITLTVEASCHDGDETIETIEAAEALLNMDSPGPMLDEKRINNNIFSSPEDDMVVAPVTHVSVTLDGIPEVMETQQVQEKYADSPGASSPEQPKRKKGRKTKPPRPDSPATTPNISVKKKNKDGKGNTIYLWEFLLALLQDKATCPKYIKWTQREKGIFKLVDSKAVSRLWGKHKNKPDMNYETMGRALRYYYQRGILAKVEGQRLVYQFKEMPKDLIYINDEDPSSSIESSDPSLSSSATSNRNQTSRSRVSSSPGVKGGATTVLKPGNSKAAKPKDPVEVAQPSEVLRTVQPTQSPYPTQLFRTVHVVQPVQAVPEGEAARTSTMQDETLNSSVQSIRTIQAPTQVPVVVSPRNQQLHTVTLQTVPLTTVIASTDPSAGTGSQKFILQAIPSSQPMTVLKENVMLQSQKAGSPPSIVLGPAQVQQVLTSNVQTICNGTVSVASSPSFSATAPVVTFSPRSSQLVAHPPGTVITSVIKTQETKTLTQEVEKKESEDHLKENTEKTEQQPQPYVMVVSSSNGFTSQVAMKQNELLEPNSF
Summary of the method: as §1

[6] = molecular target: T5, EHF (Homo sapiens, UniProt Q9NZC4 1-300); conditions: protein: recombinant; tags: N-terminal GST; dsDNA, one strand shown
T5 sequence: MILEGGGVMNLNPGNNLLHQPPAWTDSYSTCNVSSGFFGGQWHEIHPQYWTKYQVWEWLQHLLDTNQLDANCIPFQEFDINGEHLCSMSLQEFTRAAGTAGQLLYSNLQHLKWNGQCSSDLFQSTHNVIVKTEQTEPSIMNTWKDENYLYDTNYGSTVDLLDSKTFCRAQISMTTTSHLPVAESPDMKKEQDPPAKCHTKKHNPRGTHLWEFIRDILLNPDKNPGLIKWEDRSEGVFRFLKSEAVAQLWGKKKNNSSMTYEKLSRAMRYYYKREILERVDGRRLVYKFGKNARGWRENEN
Summary of the method: as §1

[7] = molecular target: SPI1 (Homo sapiens, UniProt P17947 1-270); conditions: protein: recombinant; tags: N-terminal GST; dsDNA, one strand shown
Summary of the method: as §1

[8] = molecular target: SPIB (Homo sapiens, UniProt Q01892 1-262); conditions: protein: recombinant; tags: N-terminal GST; dsDNA, one strand shown
Chain of SPIB (Q01892 whole entry): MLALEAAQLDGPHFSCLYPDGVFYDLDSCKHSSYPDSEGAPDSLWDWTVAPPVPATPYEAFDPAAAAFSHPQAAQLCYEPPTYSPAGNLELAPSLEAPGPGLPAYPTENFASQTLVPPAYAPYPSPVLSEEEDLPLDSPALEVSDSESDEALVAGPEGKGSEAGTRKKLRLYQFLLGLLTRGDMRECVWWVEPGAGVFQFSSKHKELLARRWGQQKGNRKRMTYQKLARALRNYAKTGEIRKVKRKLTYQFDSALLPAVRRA
Summary of the method: as §1

[9] = molecular target: T6, ELK3 (Homo sapiens, UniProt P41970 1-407); conditions: protein: recombinant; tags: N-terminal GST; dsDNA, one strand shown
T6 sequence: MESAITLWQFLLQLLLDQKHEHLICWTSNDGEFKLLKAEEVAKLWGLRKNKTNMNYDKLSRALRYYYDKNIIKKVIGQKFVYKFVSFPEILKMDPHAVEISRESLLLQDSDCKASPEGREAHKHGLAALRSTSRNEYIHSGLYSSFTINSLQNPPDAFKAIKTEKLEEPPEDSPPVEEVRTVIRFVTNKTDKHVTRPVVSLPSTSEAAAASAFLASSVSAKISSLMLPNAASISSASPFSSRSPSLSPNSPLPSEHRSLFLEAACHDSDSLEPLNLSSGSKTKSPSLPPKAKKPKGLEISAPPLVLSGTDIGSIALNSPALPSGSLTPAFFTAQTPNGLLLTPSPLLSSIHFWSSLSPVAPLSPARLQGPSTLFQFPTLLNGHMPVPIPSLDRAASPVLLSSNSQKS
Summary of the method: as §1

[10] = molecular target: T7, FEV (Homo sapiens, UniProt Q99581 1-238); conditions: protein: recombinant; tags: N-terminal GST; dsDNA, one strand shown
T7 sequence: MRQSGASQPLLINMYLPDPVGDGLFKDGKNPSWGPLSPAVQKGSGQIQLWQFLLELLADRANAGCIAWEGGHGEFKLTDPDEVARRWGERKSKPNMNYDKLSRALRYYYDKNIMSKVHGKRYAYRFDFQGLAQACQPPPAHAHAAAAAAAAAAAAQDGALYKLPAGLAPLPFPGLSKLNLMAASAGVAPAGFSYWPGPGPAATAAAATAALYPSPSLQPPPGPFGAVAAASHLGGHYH
Summary of the method: as §1

[11] = molecular target: ETV5 (Homo sapiens, UniProt P41161 1-510); conditions: protein: recombinant; tags: N-terminal GST; dsDNA, one strand shown
Chain of ETV5 (P41161 whole entry): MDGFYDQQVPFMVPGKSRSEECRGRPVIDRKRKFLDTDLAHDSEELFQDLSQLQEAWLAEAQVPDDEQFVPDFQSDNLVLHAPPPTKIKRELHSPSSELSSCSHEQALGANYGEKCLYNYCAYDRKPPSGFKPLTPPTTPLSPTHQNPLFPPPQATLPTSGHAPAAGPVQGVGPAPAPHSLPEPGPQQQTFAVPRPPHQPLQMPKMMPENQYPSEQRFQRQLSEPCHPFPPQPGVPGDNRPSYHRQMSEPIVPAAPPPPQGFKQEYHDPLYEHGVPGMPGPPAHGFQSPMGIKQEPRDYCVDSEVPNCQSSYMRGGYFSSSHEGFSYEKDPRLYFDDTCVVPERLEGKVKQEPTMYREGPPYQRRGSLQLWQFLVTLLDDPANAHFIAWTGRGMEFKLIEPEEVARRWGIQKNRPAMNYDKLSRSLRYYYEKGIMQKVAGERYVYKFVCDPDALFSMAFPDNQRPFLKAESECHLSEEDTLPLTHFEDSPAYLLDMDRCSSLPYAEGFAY
Summary of the method: as §1

[12] = molecular target: HSF1 (Homo sapiens, UniProt Q00613 1-529); conditions: protein: recombinant; tags: N-terminal GST; chain copies: 3; dsDNA, one strand shown
Chain of HSF1 (Q00613 whole entry): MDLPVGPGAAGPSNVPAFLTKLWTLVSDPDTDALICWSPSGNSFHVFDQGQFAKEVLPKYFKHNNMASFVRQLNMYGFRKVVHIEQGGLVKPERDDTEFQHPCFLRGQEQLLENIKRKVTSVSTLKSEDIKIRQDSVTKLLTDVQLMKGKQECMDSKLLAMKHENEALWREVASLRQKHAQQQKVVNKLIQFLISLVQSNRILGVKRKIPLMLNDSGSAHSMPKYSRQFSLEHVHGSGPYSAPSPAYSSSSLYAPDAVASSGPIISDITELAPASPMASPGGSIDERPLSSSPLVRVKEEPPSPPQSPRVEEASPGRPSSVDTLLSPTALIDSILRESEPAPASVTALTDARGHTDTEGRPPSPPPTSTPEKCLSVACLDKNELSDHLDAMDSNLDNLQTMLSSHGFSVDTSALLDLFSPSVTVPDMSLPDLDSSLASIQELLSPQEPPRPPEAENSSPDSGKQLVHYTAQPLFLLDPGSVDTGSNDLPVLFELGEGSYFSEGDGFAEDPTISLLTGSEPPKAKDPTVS
Summary of the method: as §1

[13] = molecular target: T8, SPIC (Homo sapiens, UniProt Q8N5J4 1-248); conditions: protein: recombinant; tags: N-terminal GST; dsDNA, one strand shown
T8 sequence: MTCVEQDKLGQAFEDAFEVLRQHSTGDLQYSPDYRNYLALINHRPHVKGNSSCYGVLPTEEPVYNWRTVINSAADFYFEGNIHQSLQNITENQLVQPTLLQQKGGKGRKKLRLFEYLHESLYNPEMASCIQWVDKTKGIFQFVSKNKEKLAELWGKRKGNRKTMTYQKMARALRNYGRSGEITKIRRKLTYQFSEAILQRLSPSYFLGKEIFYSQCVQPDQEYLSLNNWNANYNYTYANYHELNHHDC
Summary of the method: as §1

[14] = molecular target: ELF4 (Homo sapiens, UniProt Q99607 1-663); conditions: protein: recombinant; tags: N-terminal GST; dsDNA, one strand shown
Chain of ELF4 (Q99607 whole entry): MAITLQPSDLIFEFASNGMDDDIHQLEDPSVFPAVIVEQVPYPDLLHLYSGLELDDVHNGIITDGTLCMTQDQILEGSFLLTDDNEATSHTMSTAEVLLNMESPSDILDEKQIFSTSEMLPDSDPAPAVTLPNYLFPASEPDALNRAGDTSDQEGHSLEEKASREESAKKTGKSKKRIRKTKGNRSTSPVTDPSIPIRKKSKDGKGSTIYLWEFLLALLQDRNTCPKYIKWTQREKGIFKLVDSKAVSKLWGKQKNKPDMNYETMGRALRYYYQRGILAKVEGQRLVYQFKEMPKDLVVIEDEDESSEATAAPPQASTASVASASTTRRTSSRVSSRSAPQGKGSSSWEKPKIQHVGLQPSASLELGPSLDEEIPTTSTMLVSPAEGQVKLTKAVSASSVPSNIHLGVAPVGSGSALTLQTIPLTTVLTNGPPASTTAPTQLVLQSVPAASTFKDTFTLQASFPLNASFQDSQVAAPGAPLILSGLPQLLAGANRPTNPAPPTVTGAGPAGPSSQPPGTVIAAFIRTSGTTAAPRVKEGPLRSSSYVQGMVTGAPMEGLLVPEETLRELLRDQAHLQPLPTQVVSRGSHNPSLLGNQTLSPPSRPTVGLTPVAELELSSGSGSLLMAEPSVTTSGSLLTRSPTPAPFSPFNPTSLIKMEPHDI
Summary of the method: as §1

[15] = molecular target: T9, ELK4 (Homo sapiens, UniProt P28324-2 1-405); conditions: protein: recombinant; tags: N-terminal GST; dsDNA, one strand shown
T9 sequence: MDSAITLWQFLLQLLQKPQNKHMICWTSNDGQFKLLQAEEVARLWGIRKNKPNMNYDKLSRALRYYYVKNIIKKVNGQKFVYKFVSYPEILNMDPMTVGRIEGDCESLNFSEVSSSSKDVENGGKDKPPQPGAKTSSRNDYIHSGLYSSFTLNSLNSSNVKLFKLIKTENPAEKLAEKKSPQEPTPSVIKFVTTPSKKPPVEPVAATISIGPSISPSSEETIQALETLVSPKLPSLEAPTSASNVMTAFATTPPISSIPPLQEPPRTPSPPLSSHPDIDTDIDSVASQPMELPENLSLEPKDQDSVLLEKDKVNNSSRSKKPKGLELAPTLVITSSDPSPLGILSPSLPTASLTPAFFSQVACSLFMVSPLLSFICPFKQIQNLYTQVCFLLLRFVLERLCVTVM
Summary of the method: as §1

[16] = molecular target: T10, ETV2 (Homo sapiens, UniProt O00321 1-342); conditions: protein: recombinant; tags: N-terminal GST; dsDNA, one strand shown
T10 sequence: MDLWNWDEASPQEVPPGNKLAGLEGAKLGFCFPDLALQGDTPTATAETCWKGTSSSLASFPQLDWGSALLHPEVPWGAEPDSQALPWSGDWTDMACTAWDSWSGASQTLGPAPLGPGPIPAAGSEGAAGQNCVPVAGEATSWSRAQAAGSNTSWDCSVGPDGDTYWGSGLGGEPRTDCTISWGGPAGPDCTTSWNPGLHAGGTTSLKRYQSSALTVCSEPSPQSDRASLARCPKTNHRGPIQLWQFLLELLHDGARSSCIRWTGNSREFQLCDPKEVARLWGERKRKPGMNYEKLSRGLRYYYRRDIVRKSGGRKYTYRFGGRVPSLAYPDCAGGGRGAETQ
Summary of the method: as §1

[17] = molecular target: T11, ELF3 (Homo sapiens, UniProt P78545 1-371); conditions: protein: recombinant; tags: N-terminal GST; dsDNA, one strand shown
T11 sequence: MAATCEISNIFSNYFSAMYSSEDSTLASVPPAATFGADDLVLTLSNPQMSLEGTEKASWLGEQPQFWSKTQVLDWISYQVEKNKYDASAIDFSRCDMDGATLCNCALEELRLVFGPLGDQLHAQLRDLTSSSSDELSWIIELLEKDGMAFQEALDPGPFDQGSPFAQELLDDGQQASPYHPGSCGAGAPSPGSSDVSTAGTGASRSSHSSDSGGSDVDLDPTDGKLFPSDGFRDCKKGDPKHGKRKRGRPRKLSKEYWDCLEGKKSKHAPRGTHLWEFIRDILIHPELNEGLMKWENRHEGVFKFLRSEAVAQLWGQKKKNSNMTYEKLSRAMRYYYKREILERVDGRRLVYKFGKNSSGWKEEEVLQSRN
Summary of the method: as §1

[18] = molecular target: CRX (Homo sapiens, UniProt O43186 1-299); conditions: protein: recombinant; tags: N-terminal GST; dsDNA, one strand shown
Chain of CRX (O43186 whole entry): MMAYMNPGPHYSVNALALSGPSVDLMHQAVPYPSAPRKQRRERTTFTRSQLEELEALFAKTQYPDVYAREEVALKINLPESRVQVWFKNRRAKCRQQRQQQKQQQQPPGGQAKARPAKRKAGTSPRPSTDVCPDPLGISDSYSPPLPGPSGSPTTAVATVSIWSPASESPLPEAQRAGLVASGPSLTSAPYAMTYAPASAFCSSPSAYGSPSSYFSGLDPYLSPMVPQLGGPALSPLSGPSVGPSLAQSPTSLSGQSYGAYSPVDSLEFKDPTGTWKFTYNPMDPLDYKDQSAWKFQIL
Summary of the method: as §1

[19] = molecular target: ETV1 (Homo sapiens, UniProt P50549 1-477); conditions: protein: recombinant; tags: N-terminal GST; dsDNA, one strand shown
Chain of ETV1 (P50549 whole entry): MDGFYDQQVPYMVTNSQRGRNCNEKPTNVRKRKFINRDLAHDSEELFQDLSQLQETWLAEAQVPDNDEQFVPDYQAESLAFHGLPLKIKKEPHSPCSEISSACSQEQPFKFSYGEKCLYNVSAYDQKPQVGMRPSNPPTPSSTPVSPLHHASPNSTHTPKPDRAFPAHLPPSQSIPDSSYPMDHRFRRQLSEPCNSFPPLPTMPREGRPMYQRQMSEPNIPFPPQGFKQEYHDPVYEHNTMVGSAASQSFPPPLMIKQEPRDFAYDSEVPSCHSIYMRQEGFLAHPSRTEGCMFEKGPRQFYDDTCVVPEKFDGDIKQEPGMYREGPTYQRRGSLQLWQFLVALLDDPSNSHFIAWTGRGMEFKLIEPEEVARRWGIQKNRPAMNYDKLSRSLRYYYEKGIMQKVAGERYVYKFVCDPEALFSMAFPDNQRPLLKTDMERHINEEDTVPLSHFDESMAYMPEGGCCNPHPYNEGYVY
Summary of the method: as §1

CCTCCA
binding signal [1]: 1.37 fold enrichment (6-mer frequency, TF over GST control) | binding signal [2]: 1.5 fold enrichment (6-mer frequency, TF over GST control) | binding signal [3]: 1.23 fold enrichment (6-mer frequency, TF over GST control) | binding signal [4]: 1.38 fold enrichment (6-mer frequency, TF over GST control) | binding signal [5]: 1.37 fold enrichment (6-mer frequency, TF over GST control) | binding signal [6]: 1.33 fold enrichment (6-mer frequency, TF over GST control) | binding signal [7]: 1.28 fold enrichment (6-mer frequency, TF over GST control) | binding signal [8]: 1.3 fold enrichment (6-mer frequency, TF over GST control) | binding signal [9]: 1.37 fold enrichment (6-mer frequency, TF over GST control) | binding signal [10]: 1.31 fold enrichment (6-mer frequency, TF over GST control) | binding signal [11]: 1.34 fold enrichment (6-mer frequency, TF over GST control) | binding signal [12]: 1.29 fold enrichment (6-mer frequency, TF over GST control) | binding signal [13]: 1.34 fold enrichment (6-mer frequency, TF over GST control) | binding signal [14]: 1.38 fold enrichment (6-mer frequency, TF over GST control) | binding signal [15]: 1.47 fold enrichment (6-mer frequency, TF over GST control) | binding signal [16]: 1.43 fold enrichment (6-mer frequency, TF over GST control) | binding signal [17]: 1.02 fold enrichment (6-mer frequency, TF over GST control) | binding signal [18]: 1.12 fold enrichment (6-mer frequency, TF over GST control) | binding signal [19]: 1.36 fold enrichment (6-mer frequency, TF over GST control)

Reference: publication PMC7862700, “An all-to-all approach to the identification of sequence-specific readers for epigenetic DNA modifications on cytosine”
